Only some compounds are listed: those with a hit (about 1.3% of all), similar ones and a draw of the others.
CtBP-E1A blk – CtBP/E1A binding inhibition | AlphaScreen GST-E1A/His-CtBP binding, 1536-well; hits give low values | activity change, % (concentration not given with the values) | actives 0.49% (n = 340,000) | AID 651724
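GST-E1A and His-tagged CtBP (125 nM each as 5X stock) were preincubated with pin-transferred compound for 2 h at 37 °C in the dark, then glutathione donor and nickel acceptor beads were added for 1 h before AlphaScreen reading.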
CCT modulator – cytosolic chaperonin activity modulation; purified chaperonin ATPase assay, HTRF ADP detection, 30 min; activity change, % (no concentration beside the values), hits read low; actives 0.3% (n = 360,000); in the data active means activity change below about -30%
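ATPase activity: ADP formed was measured by HTRF Transcreener (665/615 nm ratio) after 30 min at 37 deg C with 10 uM ATP. Compounds screened at one 76 uM concentration against 40 or 20 nM TRiC in Tris pH 7.4/KCl/MgCl2/DTT buffer.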
Six1-Eya2 blk – inhibitors of human Six1/Eya2 interaction. Q15475+O00167. AlphaScreen GST-Six1/His-Eya2 binding, biochemical; hits give low values. activity change, % (no concentration beside the values). actives 0.56% (n = 360,000)
Target sequence (O00167 whole entry, looked up): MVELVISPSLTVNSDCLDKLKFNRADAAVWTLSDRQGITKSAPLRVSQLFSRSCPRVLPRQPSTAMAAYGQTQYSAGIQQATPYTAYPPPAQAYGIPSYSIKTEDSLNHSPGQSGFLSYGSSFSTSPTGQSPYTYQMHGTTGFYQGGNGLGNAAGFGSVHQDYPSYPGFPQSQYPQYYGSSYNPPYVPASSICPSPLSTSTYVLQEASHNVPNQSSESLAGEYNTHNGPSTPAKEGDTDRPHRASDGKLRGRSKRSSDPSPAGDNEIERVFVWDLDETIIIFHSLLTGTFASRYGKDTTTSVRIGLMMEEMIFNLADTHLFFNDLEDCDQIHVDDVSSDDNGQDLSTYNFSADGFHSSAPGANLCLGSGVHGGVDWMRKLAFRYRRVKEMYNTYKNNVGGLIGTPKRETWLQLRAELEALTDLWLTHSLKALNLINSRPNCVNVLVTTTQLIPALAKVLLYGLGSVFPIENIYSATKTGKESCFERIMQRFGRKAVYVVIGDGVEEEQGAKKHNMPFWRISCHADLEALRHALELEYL
Target sequence (Q15475 whole entry, looked up): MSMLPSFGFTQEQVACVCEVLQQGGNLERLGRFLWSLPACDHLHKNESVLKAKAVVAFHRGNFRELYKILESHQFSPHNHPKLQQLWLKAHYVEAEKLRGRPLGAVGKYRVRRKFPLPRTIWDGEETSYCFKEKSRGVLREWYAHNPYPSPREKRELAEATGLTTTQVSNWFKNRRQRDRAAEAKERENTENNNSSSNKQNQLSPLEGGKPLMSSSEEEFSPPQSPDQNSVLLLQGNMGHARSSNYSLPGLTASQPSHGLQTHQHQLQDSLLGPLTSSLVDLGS
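Six1/Eya2 binding was read as AlphaScreen signal after compounds were pinned into GST-Six1 plus His-tagged Eya2 (5X stock 250/500 nM) in pH 8.0 Tris/NaCl/TCEP buffer, beads added, then incubated 1 h, 37 C, dark.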
pAkt inh – blocks phosphorylation of Akt; Neuro2A IGF-stimulated pAkt S473 HTRF, 20 min; hits give low values; activity change, % for hits at 50 µM; actives 0.32% (n = 360,000); in the data active means activity change below about -80%; inconclusive means mostly about -51% to -80%
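Single-point screen (50 µM final compound) in Neuro2A cells stimulated 20 min with 6 nM IGF at 37 deg C. After lysis, Ser473-phosphorylated Akt read by HTRF (ex 330 nm, em 615/665 nm) as the 665/615 ratio.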
Numbers without * were called inactive; i = inactive; ? = inconclusive; · = no result shown; ! = not confirmed by another sample. Unless noted, no stated cut-off is given here; in the data, active means activity change below about -65%; inconclusive means mostly about -30% to -63%; inactive means weaker than that. On the % scale 0 is the no-effect control and ±100 the full control effect.

SMILES | CtBP-E1A blk | CCT modulator | Six1-Eya2 blk | pAkt inh
COc1ccc(C2C3=C(CC(C)(C)CC3=O)Nc3c2c(=O)[nH]c(=O)n3Cc2ccccc2)cc1 (stereo not given) | 0 | 0 | -6 | -102%*
O=C(N/N=C(\c1ccccc1)c1ccccn1)c1cccc([N+](=O)[O-])c1 | · | 1 | -91* | i
CCNC(=S)N=Nc1c(O)[nH]c2ccc([N+](=O)[O-])cc12 | -87* | 0 | -84* | i
O=C(N/N=C/c1cccc2nccnc12)c1ccncc1 | -89* | 1 | -68* | i
C/C(=N\Nc1cccc2cccnc12)c1ccccn1 | -5 | -1 | -15 | i
O=C(/C=C/Nc1ccc(OC(F)(F)F)cc1)C(F)(F)F | -8 | 0 | 9 | -127%*
COc1ccc(N2C(=O)CC(N3CCOCC3)C2=O)cc1 (stereo not given) | 8 | -3 | -11 | -110%*
COc1cc(/C=N/NC(=O)/C(=C/c2ccccc2)CCO)ccc1O | -1 | 0 | -9 | i
O=C(N/N=C\c1ccccn1)c1ccccc1O | ? | -2 | ? | i
COc1ccc(/C=C/C(=O)O)cc1S(=O)(=O)NC1CCS(=O)(=O)C1 (stereo not given) | -1 | -97* | 0 | i
COc1ccc(C(=O)NNC(=S)NC(=O)c2cccs2)cc1 | -5 | -1 | -6 | i
COc1ccc(N=C2S/C(=C\c3ccc(OCC(=O)O)cc3)C(=O)N2CCc2c[nH]c3ccccc23)cc1 | -20 | 2 | -80* | i
O=C(O)c1ccccc1-c1ccc(/C=c2\sc3nc4cc(Br)cnc4n3c2=O)o1 | ? | 3 | -81* | ·
COc1cccc(OCc2nc3ncc(Br)cc3[nH]2)c1 | 4 | 0 | -2 | -97%*
CC1(c2nnc(-c3ccncc3)o2)CC(c2ccc([N+](=O)[O-])cc2)=NO1 (stereo not given) | -13 | -62* | 2 | i
Fc1ccc(CSc2ncnc3sc4c(c23)CCCC4)cc1 | 11 | -4 | 13 | -114%*
O=C(O)c1ccccc1-c1nc2ccccc2c(=O)[nH]1 | 2 | -3 | 7 | -105%*
Cc1cccnc1NC(=O)CCc1nnc2ccc(N3CCC4(CC3)OCCO4)nn12 | · | 0 | 7 | ·
CC(CNC(=O)CCC(=O)N1CCOc2ccc(Cl)cc21)c1ccccc1 (stereo not given) | -14 | -66* | -17 | i
OCC1OC(n2nnc3ccccc32)C(O)C(O)C1O (stereo not given) | 3 | -1 | 5 | -92%*
CN(C)CCNC(=O)CCCNC(=O)Cn1cnc2sc3c(c2c1=O)CCCC3 | -4 | 0 | 4 | -119%*
Cc1nc2ncccn2c1-c1csc(Nc2ccc(N(C)C)cc2)n1 | ? | -1 | ? | i
CCCOc1c(Br)cc(C(=O)OCC(=O)NC(=O)c2cccn2C)cc1OC | -1 | -46* | -13 | i
CN(C)S(=O)(=O)c1ccc(NC(=O)CSc2nnc(-c3ccco3)o2)cc1 | -2 | 1 | 1 | i
O=C1CCN(C(=O)Nc2cccc(Cl)c2)N1 | 0 | -2 | -2 | -120%*
SMILES | CtBP-E1A blk | CCT modulator | Six1-Eya2 blk | pAkt inh
O=C(CNC(=O)c1ccco1)N/N=C/c1ccc(O)cc1O | · | 0 | -86* | i
Cc1ccc(N=Nc2cc(C)ccc2N)cc1 | -80* | -4 | ? | i
COc1ccc(OC)c(S(=O)(=O)N2CCCC(C(=O)NC3CC3)C2)c1 (stereo not given) | -1 | 1 | -7 | i
CCOC(=O)c1cnc2c(OC)cccc2c1N1CCN(c2ccc(OC)cc2)CC1 | -14 | -3 | -20 | -128%*
CC(C)=CC(=O)OCC(=O)Nc1ccccc1Cl | 6 | -54* | 1 | i
CCOC(=O)C1CCN(Cc2ccccc2C(F)(F)F)CC1 | 10 | 1 | 12 | i
CCN(CC)S(=O)(=O)c1cc(OC)ccc1N=Nc1ccc(O)c2ncccc12 | · | -1 | -92* | i
CN(CCOc1ccc(Cl)cc1)C(=O)c1cc(-c2ccco2)nc2ccccc12 | 0 | 1 | -12 | i
O=C(NNC(=S)NC(=O)c1ccccc1)c1ccc([N+](=O)[O-])cc1 | · | -5 | 5 | i
COc1ccc(C(=O)NCCCNC(=O)c2cccnc2)cc1OC | -1 | -2 | -5 | i
c1ccc(-c2n[nH]c(-c3ccccn3)n2)nc1 | -95* | -1 | -92* | i
O=C(CSc1nnc(-c2cccnc2)n1Cc1ccco1)c1ccccc1 | -4 | -1 | 12 | i
Cc1ccc(NC(=O)CN(C)c2ccc(S(=O)(=O)N3CCN(C)CC3)cn2)cc1 | 2 | 0 | 0 | -102%*
O=C(CN1C(=O)NC2(CCCC2)C1=O)OCCOc1ccccc1Cl | 1 | 0 | 1 | i
CCN(CC)CCN1CNC(=S)NC1 | -2 | -34* | 16 | i
Oc1c(Br)cc(Br)c2cccnc12 | -78* | 1 | -75* | i
C/C(=N\N=C1\NC(=O)C(CC(=O)Nc2ccc(Cl)cc2)S1)c1ccco1 (stereo not given) | -1 | -8 | -6 | i
CCOC(=O)c1ccc(NC(=O)CC2OCCN(CC)C2=O)cc1 (stereo not given) | 2 | -5 | -5 | -118%*
CCOc1ccc(/C=N/NC(=O)c2[nH]ncc2Br)c(O)c1 | -92* | 0 | -83* | i
COc1ccc(C2=CCCC2)c(OC)c1 | 2 | -1 | 11 | i
CCC(C(=O)NC1CCCC1)n1c(-c2ccnc3ccccc23)nc2ccccc21 (stereo not given) | 2 | · | -2 | i
COc1cc(/C=N/NC2=NCCCCC2)ccc1O | 2 | -1 | -5 | i
Cc1onc(-c2ccccc2)c1C(=O)NC(=S)NNC(=O)c1ccc(O)cc1 | -4 | -3 | -9 | i
O=C(CN1CCOCC1)N1CCOCC1 | -10 | -6 | -19 | i
COc1ccc(CCc2nc(C)ccc2O)cc1 | 1 | -67*! | 8 | i
SMILES | CtBP-E1A blk | CCT modulator | Six1-Eya2 blk | pAkt inh
CC(C)C(N)c1csc(Nc2ccc(C(F)(F)F)cn2)n1 (stereo not given) | ? | -2 | -21 | i
COc1cc(OC)c(OC)cc1/C=N/NC(=O)c1ccc2nc[nH]c2c1 | -23 | -4 | -15 | i
Cn1ccnc1SCc1ccc([N+](=O)[O-])cc1 | 1 | 0 | -2 | i
COc1cccc(COC(=O)c2ccc(S(=O)(=O)N3CCC(C)CC3)cc2)c1OC | 27 | -61* | 20 | i
CCOc1ccc(NC(=O)CN(C)C(=O)c2ccc(OCC(=O)N3CCOCC3)c(OC)c2)cc1OCC | 4 | -4 | -1 | i
N#Cc1cc(-c2ccc(Cl)cc2)cn(Cc2c(Cl)cccc2Cl)c1=O | 6 | -2 | 4 | -95%*
Cc1ccc(NC(=S)NNC(=O)c2nnn(-c3ccccc3)c2C)cc1 | -1 | 0 | -75* | i

From PubChem
